Experimental data as given in PubChem BioAssay AID999 (SRMLSC, 2007).
Activity calls are given as the source filed them.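 How the source made its calls: active means viability at or below 21.59%, 3 SD under the median of tested compounds; inactive means the rest.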

Assay: growth suppression of PTEN-null HCT116 cells, cell-based, validation, diverse DP compound set (AID 999);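 further: 100% = median luminescence of untreated cell control wells and 0% = no signal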
Conditions: CellTiter-Glo, 60 h, at 10 µM, active compounds read low

| SMILES | viability |
| --- | --- |
| CC[C@@]1(O)C(=O)OCc2c1cc1n(c2=O)-c2cc3ccccc3nc2C1 | 24.7% (inactive) |
| CCN1C[C@@]2(COC)C3[C@@H](OC)[C@H]4C1[C@@]3(C1C[C@]3(O)C(OC)[C@H](O)[C@@]4(OC(C)=O)C1[C@H]3OC(=O)c1ccccc1)[C@H](OC)C[C@H]2O (some centres undefined) | 89.3% (inactive) |
| OCC1CCCN2CCCCC12 (centres undefined) | 106% (inactive) |
| O=C1C=CC(=O)C(Cl)=C1 | 95.1% (inactive) |
| C=C(C)[C@H]1CN[C@H](C(=O)O)[C@H]1CC(=O)O | 99.8% (inactive) |
| O=C1CCC[C@H]2[C@@H]3CCCN4CCC[C@H](CN12)[C@H]34 | 105% (inactive) |
| O[C@H]1[C@H](O)[C@@H](O)CN2CC[C@H](O)[C@H]12 | 97.8% (inactive) |
| COC[C@H]1OC(=O)c2coc3c2[C@@]1(C)C1=C(C3=O)C2CCC(=O)[C@@]2(C)C[C@H]1OC(C)=O (some centres undefined) | 78.4% (inactive) |
| NCC(CC(=O)O)c1ccc(Cl)cc1 (centres undefined) | 94.7% (inactive) |
| O=C1C=C2C=C[C@@H]3C[C@@]2(O1)[C@H]1CCCCN31 | 79.4% (inactive) |
| CCCCCCCCCCCCCC(=O)O[C@@H]1[C@@H](C)[C@@]2(O)[C@@H](C=C(CO)C[C@]3(O)C(=O)C(C)=C[C@@H]23)[C@@H]2C(C)(C)[C@]12OC(C)=O | 53.1% (inactive) |
| N#CC(C#N)=Cc1ccc([N+](=O)[O-])c(O)c1 | 108% (inactive) |
| COC1=C[C@@H]2[C@@H]3Cc4ccc(OC)c(O)c4[C@]2(CCN3C)CC1=O | 96% (inactive) |
| CN1C[C@H](CNC(=O)OCc2ccccc2)C[C@@H]2c3cccc4c3c(cn4C)C[C@H]21 | 75.3% (inactive) |
